Measurements: publication PMC5540273 (PLoS ONE, 2017)

test system: TLK2; conditions: concentration: 1 μM, replicates: in singlicate; n = 1
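Also: KINOMEscan kinase panel screen.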

SMILES	%Inh [%]
CCn1c(-c2nonc2N)nc2c(-c3ccccc3)ncc(OCCCN)c21.O=C(O)C(F)(F)F.O=C(O)C(F)(F)F [GSK260205]	0
Cc1ccc(-c2ccc3occ(-c4ccc(S(C)=O)cc4)c3c2)nn1 (stereo not drawn)	38
Cn1cc(-c2ccc3c(c2)CCN3C(=O)Cc2cc(F)cc(F)c2F)c2c(N)ncnc21 [GSK2634140]	0
COc1ccc(C)c(Nc2ccnc(Nc3ccc(-c4cnc[nH]4)cc3)n2)c1.Cl [GW784041]	0
c1ccc(Oc2ccc(Nc3ccnc4cc(-c5ccc(CN6CCCCC6)o5)ccc34)cc2)nc1 [GW567143]	0
CN(c1ccc(F)c(NC(=O)c2cccc(OC(C)(C)C#N)c2Cl)c1)c1ccc2nc(NC(=O)C3CC3)sc2n1	0
COc1cc(Nc2nccc(N3CCC(NS(=O)(=O)c4ccc(NC(C)=O)cc4)CC3)n2)cc(OC)c1OC [GSK1379825]	0
Cc1ccc(C)c(NC(=O)Nc2ccc(C)c(-c3ccc(C(=O)Nc4ccncc4)cc3)c2)c1 [GSK1398473]	0
CCNc1nccc(-c2c(-c3ccc(F)cc3)ncn2C2CCN(C)CC2)n1	0
Cc1ccc(NC(=O)c2cccc(N3CCCCC3)c2)cc1-c1ccc(C(=O)NCC2CC2)cc1 [GSK1917008]	0
Cl.Cl.NCC(NC(=O)c1cc(-c2cccnc2)c(-c2ccnc3[nH]ccc23)s1)c1ccccc1 (stereo not drawn) [GSK1323434]	0
COc1cccc(-c2nc(-c3ccccc3)[nH]c2-c2ccncc2)c1 [SB-610250]	0
Cn1cc(-c2cnc(N)c3c(-c4ccc5c(c4)CCN5C(=O)Cc4ccccc4)csc23)cn1 [GSK2593074]	5
CN(C)CCNS(=O)(=O)c1ccc(-c2ccnc3[nH]ccc23)cc1 [GSK977620]	7
O=C(Nc1n[nH]c2nc(-c3cccc(O)c3)ccc12)C1CC1 [SB-711805]	100
Nc1cccc(-c2ccc3c(N)n[nH]c3c2)c1 [GSK2193613]	0
Cl.O=C(Nc1ccc(Oc2ccc3[nH]c(NC(=O)c4ccco4)nc3c2)cc1)Nc1cc(C(F)(F)F)ccc1F [GW683134]	3

SMILES	%Inh [%]
COc1cccc2c(-c3ccncc3)c(-c3ccc(F)cc3)nn12 [GW468513]	0
COc1cc(Nc2ccnc3cc(-c4ccncc4)ccc23)cc(OC)c1OC.Cl [GW494610]	0
O=C(O)C(F)(F)F.O=c1[nH]ccc2nc(N[C@@H]3CCNC3)nc(Nc3ccc4c(c3)S(=O)(=O)CC4)c12 [GSK2181306]	98.5
Cl.N#CCc1ccc(Nc2nccc(Nc3ccc(Oc4ccccc4)cc3)n2)cc1 [GW639905]	0
Cc1ccc(O)cc1Nc1ccnc2cc(-c3ccc(CN4CCCCC4)o3)ccc12 [GW557777]	5
Cl.Cl.NC(CNC(=O)c1cc(Br)c(-c2ccnc3[nH]ccc23)s1)c1ccccc1 (stereo not drawn) [GSK1322949]	12
CN(c1ccc2c(c1)nc(NCc1ccccc1)n2C)c1ccnc(Nc2ccc(CS(C)(=O)=O)cc2)n1.Cl [GW811603]	0
Cc1ccc(O)cc1Nc1ccnc2ccc(C(C)(C)C)cc12 [GW856805]	31
COC(=O)Nc1nc2ccc(Oc3ccc(NC(=O)Nc4cc(C(F)(F)F)ccc4F)cc3)cc2[nH]1.Cl [GW654607]	4
Cn1cc(-c2ccc3c(c2)CCN3C(=O)Cc2cc(F)cc(C(F)(F)F)c2)c2c(N)ncnc21 [GSK2635225]	5
COc1cccc(CC(=O)N2CCc3cc(-c4cn(C)c5ncnc(N)c45)ccc32)c1 [GSK2608899]	0
N#Cc1cnc2cc(-c3cnc(CNCCN4CCOCC4)s3)ccc2c1Nc1ccc(Oc2ccccc2)cc1 [GW664114]	11
O=C(Nc1n[nH]c2cc(-c3cccs3)ccc12)C1CC1 [SB-731284]	0
CN(C)CCOc1ccc(-c2cc(-c3ccc(Cl)c(O)c3)c(-c3ccncc3)[nH]2)cc1.Cl.Cl [SB-684387]	7
Cc1cccc(Nc2nc(NCCN)ncc2C(N)=O)c1 [GSK1292139]	17
COC(=O)Nc1nc2cc(Oc3ccc(NC(=O)Nc4cccc(SC)c4)cc3)ccc2[nH]1.Cl [GW697999]	0
